# Test results: PubChem BioAssay AID1159580 (chemical genetic matrix, 2015)
# Values joined by “and” are separate entries in the source; they are usually repeats but may differ in a detail not shown here. Equal values may be shown once. The campaign covered roughly 5,500 compounds. About 2,000 (36%) were called active. About 18% were inconclusive and are not listed. Rule as the data show it: active = normalized growth mostly below about 0.91 (no sharp cut-off); inconclusive = no clear call, values can overlap the other calls; inactive = mostly above about 0.92. Some of the results follow.
# Experiment: chemical genetic growth profiling, strain panel (AID 1159580);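 also: tested at 20 µM; growth read once vehicle control cultures reached saturation at 30 °C; 1 = growth at the plate median or of vehicle wells; lower values mean less growth of the strain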
# Details: S. cerevisiae deletion strains, growth OD
smiles,measurement,setting,value
CC(CCC(=O)O)[C@H]1CCC2C3CC[C@@H]4C[C@H](O)CC[C@]4(C)C3CC[C@@]21C (some centres not stated),normalized growth,"locus YAL013W, strain DEP1, stronger effect = lower value",0.831 (active)
same,normalized growth,"locus YAL021C, strain ccr4, stronger effect = lower value",0.982 (inactive)
same,normalized growth,"locus YAL026C, strain drs2, stronger effect = lower value",0.946 (inactive)
same,normalized growth,"locus YAL030W, strain snc1, stronger effect = lower value",0.989 (inactive)
same,normalized growth,"locus YBL061C, strain skt5, stronger effect = lower value",1.03 (inactive)
same,normalized growth,"locus YBR009C, strain hhf1, stronger effect = lower value",0.888 (active)
same,normalized growth,"locus YBR021W, strain FUR4, stronger effect = lower value",0.932 (inactive)
same,normalized growth,"locus YBR023C, strain chs3, stronger effect = lower value",0.924 (inactive)
same,normalized growth,"locus YBR171W, strain sec66, stronger effect = lower value",1.01 (inactive)
same,normalized growth,"locus YBR229C, strain ROT2, stronger effect = lower value",1.04 (inactive)
same,normalized growth,"locus YBR231C, strain swc5, stronger effect = lower value",0.939 (inactive)
same,normalized growth,"locus YBR279W, strain paf1, stronger effect = lower value",1.01 (inactive)
same,normalized growth,"locus YCL011C, strain gbp2, stronger effect = lower value",0.974 (inactive)
same,normalized growth,"locus YCL016C, strain dcc1, stronger effect = lower value",0.909 (active)
same,normalized growth,"locus YCL029C, strain bik1, stronger effect = lower value",0.993 (inactive)
same,normalized growth,"locus YCL061C, strain MRC1, stronger effect = lower value",0.931 (inactive)
same,normalized growth,"locus YCL069W, strain vba3, stronger effect = lower value",1 (inactive)
same,normalized growth,"locus YCR088W, strain abp1, stronger effect = lower value",0.993 (inactive)
same,normalized growth,"locus YDL005C, strain med2, stronger effect = lower value",1.01 (inactive)
same,normalized growth,"locus YDL035C, strain GPR1, stronger effect = lower value",0.528 (active)
same,normalized growth,"locus YDL040C, strain nat1, stronger effect = lower value",1.03 (inactive)
same,normalized growth,"locus YDL074C, strain BRE1, stronger effect = lower value",0.698 (active)
same,normalized growth,"locus YDL101C, strain DUN1, stronger effect = lower value",0.713 (active)
same,normalized growth,"locus YDL185W, strain tfp1, stronger effect = lower value",1.04 (inactive)
same,normalized growth,"locus YDL192W, strain arf1, stronger effect = lower value",0.856 (active)
same,normalized growth,"locus YDR001C, strain nth1, stronger effect = lower value",1.02 (inactive)
same,normalized growth,"locus YDR069C, strain doa4, stronger effect = lower value",0.947 (inactive)
same,normalized growth,"locus YDR101C, strain arx1, stronger effect = lower value",0.977 (inactive)
same,normalized growth,"locus YDR137W, strain rgp1, stronger effect = lower value",0.452 (active)
same,normalized growth,"locus YDR159W, strain sac3, stronger effect = lower value",0.925 (inactive)
same,normalized growth,"locus YDR162C, strain NBP2, stronger effect = lower value",0.208 (active)
same,normalized growth,"locus YDR195W, strain ref2",1.07 (inactive)
same,normalized growth,"locus YDR297W, strain sur2, stronger effect = lower value",1 (inactive)
same,normalized growth,"locus YDR318W, strain mcm21, stronger effect = lower value",0.951 (inactive)
same,normalized growth,"locus YDR334W, strain swr1, stronger effect = lower value",0.989 (inactive)
same,normalized growth,"locus YDR335W, strain msn5, stronger effect = lower value",0.926 (inactive)
same,normalized growth,"locus YDR388W, stronger effect = lower value",1.01 (inactive)
same,normalized growth,"locus YDR392W, strain spt3, stronger effect = lower value",0.735 (active)
same,normalized growth,"locus YDR502C, strain sam2, stronger effect = lower value",0.878 (active)
same,normalized growth,"locus YEL003W, strain gim4, stronger effect = lower value",0.94 (inactive)
same,normalized growth,"locus YEL037C, strain rad23, stronger effect = lower value",0.994 (inactive)
same,normalized growth,"locus YEL061C, strain CIN8 (second series), stronger effect = lower value",1.01 (inactive)
same,normalized growth,"locus YEL061C, strain CIN8, stronger effect = lower value",0.912 (active)
same,normalized growth,"locus YER015W, strain faa2, stronger effect = lower value",0.907 (active)
same,normalized growth,"locus YER016W, strain bim1, stronger effect = lower value",1 (inactive)
same,normalized growth,"locus YER110C, stronger effect = lower value",1.07 (inactive)
same,normalized growth,"locus YER111C, strain swi4, stronger effect = lower value",1.01 (inactive)
same,normalized growth,"locus YER155C, strain BEM2 (second series), stronger effect = lower value",1.04 (inactive)
same,normalized growth,"locus YER155C, strain BEM2, stronger effect = lower value",0.852 (active)
same,normalized growth,"locus YER167W, strain BCK2, stronger effect = lower value",0.906 (inactive)
same,normalized growth,"locus YFR010W, strain ubp6, stronger effect = lower value",0.982 (inactive)
same,normalized growth,"locus YGL078C, strain dbp3, stronger effect = lower value",0.926 (inactive)
same,normalized growth,"locus YGL086W, strain mad1, stronger effect = lower value",0.923 (active)
same,normalized growth,"locus YGL167C, strain pmr1, stronger effect = lower value",0.988 (inactive)
same,normalized growth,"locus YGL173C, strain kem1, stronger effect = lower value",0.701 (active)
same,normalized growth,"locus YGL227W, strain vid30, stronger effect = lower value",1 (inactive)
same,normalized growth,"locus YGL240W, strain doc1, stronger effect = lower value",0.89 (inactive)
same,normalized growth,"locus YGL248W, strain PDE1, stronger effect = lower value",0.827 (active)
same,normalized growth,"locus YGL253W, strain hxk2, stronger effect = lower value",0.989 (inactive)
same,normalized growth,"locus YGR078C, strain PAC10, stronger effect = lower value",0.757 (active)
same,normalized growth,"locus YGR135W, strain pre9, stronger effect = lower value",0.84 (active)
same,normalized growth,"locus YGR229C, strain SMI1, stronger effect = lower value",0.356 (active)
same,normalized growth,"locus YGR252W, strain gcn5, stronger effect = lower value",0.792 (inactive)
same,normalized growth,"locus YHR013C, strain ard1, stronger effect = lower value",1.01 (inactive)
same,normalized growth,"locus YHR027C, strain rpn1, stronger effect = lower value",0.94 (inactive)
same,normalized growth,"locus YHR030C, strain SLT2, stronger effect = lower value",0.762 (active) and 0.955 (inactive)
same,normalized growth,"locus YHR079C, strain IRE1 (second series), stronger effect = lower value",1.06 (inactive)
same,normalized growth,"locus YHR079C, strain IRE1, stronger effect = lower value",0.955 (inactive)
same,normalized growth,"locus YHR094C, strain hxt1, stronger effect = lower value",1.08 [resistant] (active)
same,normalized growth,"locus YHR129C, strain ARP1, stronger effect = lower value",0.791 (active)
same,normalized growth,"locus YHR142W, strain chs7, stronger effect = lower value",0.873 (active)
same,normalized growth,"locus YHR200W, strain rpn10, stronger effect = lower value",1.02 (inactive)
same,normalized growth,"locus YIL066C, strain RNR3, stronger effect = lower value",0.79 (active)
same,normalized growth,"locus YIL073C, strain SPO22, stronger effect = lower value",0.937 (inactive)
same,normalized growth,"locus YIL125W, strain kgd1, stronger effect = lower value",1.04 (inactive)
same,normalized growth,"locus YIR030C, strain dcg1, stronger effect = lower value",1.04 (inactive)
same,normalized growth,"locus YJL092W, strain hpr5, stronger effect = lower value",0.966 (inactive)
same,normalized growth,"locus YJL095W, strain BCK1 (second series), stronger effect = lower value",0.893 (active)
same,normalized growth,"locus YJL095W, strain BCK1, stronger effect = lower value",0.522 (active) and 0.953 (inactive)
same,normalized growth,"locus YJL115W, strain asf1, stronger effect = lower value",1.01 (inactive)
same,normalized growth,"locus YJL129C, strain trk1, stronger effect = lower value",0.914 (inactive)
same,normalized growth,"locus YJL134W, strain LCB3, stronger effect = lower value",1.04 (inactive)
same,normalized growth,"locus YJL154C, strain vps35, stronger effect = lower value",0.997 (inactive)
same,normalized growth,"locus YJL164C, strain tpk1, stronger effect = lower value",0.92 (inactive)
same,normalized growth,"locus YJL166W, strain qcr8, stronger effect = lower value",0.83 (active)
same,normalized growth,"locus YJL168C, strain set2, stronger effect = lower value",1.14 [resistant] (active)
same,normalized growth,"locus YJL187C, strain SWE1 (second series), stronger effect = lower value",0.791 (active)
